Shown are actives, neighbours in structure and some others; about 3.6% of the full set was active somewhere.
KKLEB cytotox: CF airway cell cytotoxicity counter-screen. hit rate 0.36% among 360,000. AID 602141. KKLEB CF airway cells viability, ATPlite luminescence, overnight; hits give low values; cells stimulated with P. aeruginosa culture filtrate. activity change (cytotoxicity), % at 5 µM;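 active = corrected activity change at or below -50% at 5 µM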
Mdm2-MdmX inh: inhibitors of human Mdm2/MdmX interaction. O15151+Q00987. SaOS-2 split-luciferase Mdm2/MdmX complementation, luminescence. inhibition, % at 8 µM. hit rate 3% among 330,000;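 active = inhibition of at least 50% at 8 µM in the primary screen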
LGR2 antag: Drosophila LGR2 receptor signaling inhibition; AID 720647; hit rate 0.35% among 380,000; HEK293 LGR2, CRE-luciferase, bursicon-stimulated, 4 h; inhibition, % at 9.99 µM;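 active = drop in luminescence signal, shown as inhibition above about 50% in the replicate tests, limit read from the data, passing the limit was not always enough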;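 also: agonist challenge used bursicon conditioned medium at about half maximal strength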
Peg3 prom inh: reduces Peg3 promoter-driven luciferase expression in HeLa. HeLa PEG-Prom luciferase reporter, luminescence, overnight. inhibition, % at 20 µM. hit rate 1.7% among 360,000;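 active = inhibition of at least 50% at 20 µM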
HSP90 refold inh: blocks HSP90-mediated luciferase refolding in reticulocyte lysate; Rabbit reticulocyte lysate, luciferase refolding luminescence, 3 h; inhibition, % at 5.6 µM; hit rate 0.91% among 290,000; AID 1789;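 active = inhibition above the screen-wide mean plus 3 SD, computed separately per campaign, cut at about 16% in these data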;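 also: inhibitors lower the luminescence because luciferase stays unfolded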
CF NFkB block: cystic fibrosis NF-kB activation inhibition | hit rate 0.86% among 360,000 | AID 588850 | KKLEB NF-kB-GFP reporter, PAF-induced, GFP fluorescence overnight | inhibition, % at 5 µM;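 active = at least 50% inhibition at 5 µM, scaled per plate between neutral and stimulator controls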;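 also: PAF is a Pseudomonas aeruginosa culture filtrate used as stimulus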
Mdm2-MdmX conf: human Mdm2/MdmX binding inhibition, confirmed | shares compounds with Mdm2-MdmX inh | luminescent assay | inhibition, % at 8 µM | hit rate 55% among 10,000 | AID 489028; in the data active = inhibition above about 40%
FLuc counter: counter-screen for Mdm2/MdmX inhibitors: full-length luciferase; hit rate 77% among 6,200; shares compounds with Mdm2-MdmX inh; SaOS-2 full-length luciferase counterscreen, luminescence; inhibition, % at 8 µM;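 active = mean inhibition at 8 µM reaching about 37%, which flags the compound as non-specific, limit read from the data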;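 also: p53-null SaOS-2 cells with luciferase driven by a doxycycline-inducible promoter; compound on cells about two nights before reading with doxycycline added after day one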
Numbers stand for hits; 0 = inactive; - = not tested or not shown.

SMILES	KKLEB cytotox	Mdm2-MdmX inh	LGR2 antag	Peg3 prom inh	HSP90 refold inh	CF NFkB block	Mdm2-MdmX conf	FLuc counter
CSc1nnc(Cn2c(=O)sc3ccccc32)n1-c1ccccc1	0	0	0	0	0	0	-	-
CCCNC(=O)C[C@@H]1C[C@H]2c3cc(NC(=O)c4cccnc4)ccc3O[C@H]2[C@@H](CO)O1	-	-	0	-	-	-	-	-
COc1cc2nc(NC(=O)c3ccc(Cl)cc3)sc(=O)c2cc1OC	0	69	0	0	0	0	0	-
CSc1cccc(NC(=O)C2CCCN(c3ncnc4c3nc3n4CCCCC3)C2)c1 (stereo unspecified)	0	57.4	0	0	0	0	0	-
CO[C@H]1CN(C)C(=O)c2ccc(NC(=O)c3cnccn3)cc2OC[C@@H](C)N(C(=O)C2CC2)C[C@H]1C	-	-	0	-	-	-	-	-
Cc1ccc2oc(C(=O)NCc3ccc4c(c3)OCO4)c(C)c2c1	0	0	0	0	0	0	-	-
COc1ccccc1N1CCN(C(=O)COc2ccc(C)cc2Br)CC1	0	0	-	0	0	0	-	-
COc1ccccc1Cc1c(-c2ccc(F)cc2)nc2ccc(Cl)cn12	0	-	0	0	-	0	-	-
O=c1oc2ccccc2c2c1C(c1ccc(Cl)cc1)Nc1ccc3ccccc3c1-2 (stereo unspecified)	0	0	0	0	0	0	-	-
COc1ccc(S(=O)(=O)N(C)C[C@@H]2Oc3c(NS(=O)(=O)c4cn(C)cn4)cccc3C(=O)N([C@H](C)CO)C[C@@H]2C)cc1	-	-	0	-	-	-	-	-
COc1ccc(C(C[N+](=O)[O-])c2c(-c3ccccc3)cc3ccccn23)cc1 (stereo unspecified)	0	96.4	-	0	0	0	0	-
Cc1c(C(=O)OCC(=O)Nc2ccc(S(N)(=O)=O)cc2)oc2c1ccc1ccccc12	0	52	0	0	0	0	0	-
O=C(NCc1ccc(F)cc1)C(=O)Nc1nc(C23CC4CC(CC(C4)C2)C3)cs1	0	58.8	0	0	0	0	0	-
COc1ccc(C2CC(c3cccs3)=NN2C(=O)CCl)cc1OC (stereo unspecified)	0	98.9	0	103.1	0	0	99.6	49.3
CN1CCN(c2ccc(NC(=O)c3ccc(-c4ccc(Cl)cc4)o3)cc2)CC1	0	100	0	98	0	0	48	77
CCN(c1ccccc1)S(=O)(=O)c1ccc(C(=O)NC2CCN(Cc3ccccc3)CC2)cc1	0	54	-	0	-	0	55	57
CCn1nc(NC(=O)Cc2ccc(OC)cc2)c2cc3cccc(C)c3nc21	0	0	0	0	0	0	-	-
CN(C)CCCNc1c2ccccc2nc2ccccc12	0	100.3	91.7	102.0	0	0	99.7	51.5
Cc1ccc(C(C)C)c(OCC(=O)Nc2ccc3c(c2)nc(CCN2CCCCC2)n3C)c1	0	99.0	0	104.6	0	0	82.2	59.8
COc1ccc(NC(=O)c2cc(-c3cc(Cl)ccc3O)n[nH]2)c(OC)c1	0	69	0	0	0	0	0	-
CCOc1ccc(-n2nnnc2SCC(=O)c2ccccc2)cc1	0	67.8	-	0	0	0	0	-
COc1ccc(CNCCC(c2ccc(F)cc2)c2ccc(OC)cc2)cc1 (stereo unspecified)	0	66.3	0	75.6	0	0	43.5	81.8
COc1ccc(CN2C(=NC(=O)c3ccccc3)SC3CS(=O)(=O)CC32)cc1 (stereo unspecified)	0	50.1	0	0	0	0	0	-
C[C@H](CO)N1C[C@H](C)[C@H](CN(C)C(=O)Nc2cccc(Oc3ccccn3)c2)OCc2cn(nn2)CCCC1=O	-	-	0	-	-	-	-	-
O=C(c1ccncc1)N1CC2(C1)[C@@H](c1ccccc1)[C@@H](CO)N2CC1CCCC1	-	-	0	-	-	-	-	-
SMILES	KKLEB cytotox	Mdm2-MdmX inh	LGR2 antag	Peg3 prom inh	HSP90 refold inh	CF NFkB block	Mdm2-MdmX conf	FLuc counter
Cc1ccc(N(C)S(=O)(=O)c2cccc(C(=O)N(C)Cc3cnn(-c4ccccc4)c3)c2)cc1	0	66	0	0	-	0	47	96
CNC(=O)C[C@@H]1CC[C@@H]2[C@@H](COc3ccc(NC(=O)c4ccc(C(F)(F)F)cc4)cc3C(=O)N2C)O1	-	-	0	-	-	-	-	-
C/C(=N\Nc1cc(C)nc(-c2ccccc2O)n1)c1ccccc1O	0	89.4	0	0	0	80.4	82.0	40.9
O=C(NCC1CC1)[C@H]1[C@H](CO)[C@H]2Cn3c(ccc(C4=CCCC4)c3=O)[C@@H]1N2CCC(F)(F)F	-	-	0	-	-	-	-	-
COc1ccccc1OCC(O)Cn1c(=N)n(CCN2CCCCC2)c2ccccc21 (stereo unspecified)	0	55.6	0	0	0	0	45.5	73.8
COc1ccc(-c2nc(NC(=O)c3ccccc3)sc2-c2ccc([N+](=O)[O-])cc2)cc1	0	64	-	0	0	0	0	-
COc1ccc(-c2cc(=O)c3c(OC)c(OC)c(OC)c(OC)c3o2)cc1OC	0	0	0	0	0	0	-	-
Cc1c(C(=O)OCc2ccccc2)[nH]c2c1C(=O)CC(c1ccco1)C2 (stereo unspecified)	0	67.3	-	0	0	56.6	63.0	80.8
O=C(N/N=C/c1ccccc1C(=O)O)c1ccc(COc2cccc3cccnc23)cc1	0	0	0	0	0	0	-	-
COc1ccc2cc3cc(C(=O)NCCN4CCN(c5ccccc5F)CC4)oc3nc2c1	0	56.5	-	0	0	0	0	-
COC(=O)C[C@@H]1CC[C@@H]2[C@@H](COc3ccc(NC(=O)NC(C)C)cc3C(=O)N2C)O1	-	-	0	-	-	-	-	-
Cc1cccc(NC(=O)c2nc[nH]c2C(=O)Nc2cccc(C)c2)c1	0	0	0	0	0	0	-	-
C[C@@H]1CN([C@@H](C)CO)C(=O)c2cc(C#CC3CC3)cnc2O[C@H]1CN(C)C(=O)CC1CC1	-	-	0	-	-	-	-	-
O=C1C(=O)c2c(C(=O)c3ccccc3)coc2-c2ccccc21	0	100.3	0	0	0	0	0	-
O=C(c1ccccn1)N1C[C@H]2[C@@H](c3ccccc31)[C@@H](CO)N2C(=O)Nc1ccccc1	-	-	0	-	-	-	-	-
CC(C)(C)NC(=O)C[C@H]1C[C@H](C(=O)N2CCOCC2)[C@@]2(CCC3CCCC3)c3[nH]c4cc(-c5ccco5)ccc4c3CCN2C1=O	0	73.1	-	0	-	0	0	-
COc1ccc(/C=C2\SC(=N)N(c3nccs3)C2=O)cc1OC	0	0	0	0	0	0	-	-
C[C@H]1CN([C@@H](C)CO)C(=O)c2cc(NC(=O)C3CC3)ccc2O[C@H]1CN(C)C(=O)NC1CCCCC1	-	-	0	-	-	-	-	-
C[C@@H]1CCCCO[C@@H](CN(C)S(=O)(=O)c2ccc(F)cc2)[C@@H](C)CN([C@H](C)CO)C(=O)c2cc(NS(=O)(=O)c3ccccc3)ccc2O1	-	-	0	-	-	-	-	-
CCCCCCCCCCCCCCCC[N+](C)(C)CCN(Cc1ccc(OC)cc1)c1ncccn1	0	100	-	105	-	0	96	0
COc1cccc2oc3ccc(C#CC4(N)CCCCC4)cc3c(=O)c12	0	96.4	0	60.2	0	0	0	-

Compound activity (PubChem)
